BAZ2B block: blocks human BAZ2B; Q9UIF8; AlphaScreen BAZ2B-H3K14Ac peptide displacement; Potency, µM (highest dose often 114 µM), for inactives: top-dose activity change, negative = inhibition, actives largely listed as inhibitors; actives 4.4% (n = 360,000); AID 504333; also: potency is read from the fitted curve at half-maximal effect; % is scaled to controls: 0 for no effect and ±100 for the full control effect; nearly all actives have a fitted effect of over 60% in size
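Protein-peptide AlphaScreen: BAZ2B 50 nM, b-H3K14Ac 50 nM, 1x PBS pH 7.4 + 0.01% Tween-20. Preincubation 30 min RT; cpd 30 min RT (top 110 uM); beads 20 min RT, light-protected.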
KAT2A inh: inhibitors of human GCN5L2 histone acetyltransferase; Q92830; GCN5L2 HAT assay, ThioGlo1 CoA-SH fluorescence; Potency, µM (titrated, usually from 58.9 µM), for the others: at the highest dose activity change, negative = inhibition, most hits filed as inhibitors; actives 0.21% (n = 390,000); AID 504327; also: potency is read from the fitted curve at half-maximal effect; % is scaled to controls: 0 for no effect and ±100 for the full control effect
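qHTS, 1536-well. 20nM enzyme, pH 7.5 HEPES/EDTA/Tween-20 buffer; 15 min compound preinc., RT. Start: 75uM H3(1-25), 70uM AcCoA, 50uM ThioGlo1. Read Ex340/Em540 at t=0 (autofluorescence flag) and t=20 min.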
HP1b chromo inh: blocks HP1-beta chromodomain binding to methylated histone tails | P83916 | AlphaScreen HP1-beta / biotin-H3K9me3 peptide binding | Potency, µM (top dose mostly 114 µM), without a hit: top-dose activity change, negative = inhibition, usual class: inhibitors | actives 0.56% (n = 390,000); also: potency is read from the fitted curve at half-maximal effect; nearly all actives have a fitted effect of over 70% in size
Target sequence (P83916 whole entry, looked up): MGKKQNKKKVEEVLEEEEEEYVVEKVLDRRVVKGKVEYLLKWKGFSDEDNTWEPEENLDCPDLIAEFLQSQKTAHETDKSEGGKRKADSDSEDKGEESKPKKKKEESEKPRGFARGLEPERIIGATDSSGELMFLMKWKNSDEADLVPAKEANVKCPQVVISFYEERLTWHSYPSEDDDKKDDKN
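AlphaScreen: HP1-beta (50 nM) preformed 30 min with biotin-H3(1-18)K9me3 peptide (50 nM) in PBS pH 7.4, 0.01% Tween-20. Compound added for 30 min at RT, then streptavidin donor/nickel chelate acceptor beads (10 ug/mL) for 30 min.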
PLK1 PBD inh: blocks phosphopeptide binding to human PLK1 polo-box domain; P53350; Plk1 PBD binding of FITC phosphopeptide, fluorescence polarization; Potency, µM, inactives show max response, negative = inhibition, actives largely listed as inhibitors; actives 2.8% (n = 360,000); also: potency is read from the fitted curve at half-maximal effect; series mostly up to about 57 µM; % is scaled to controls: 0 for no effect and ±100 for the full control effect; nearly all actives have a fitted effect of over 65% in size
Target sequence (P53350 whole entry, looked up, the tested form may be a part): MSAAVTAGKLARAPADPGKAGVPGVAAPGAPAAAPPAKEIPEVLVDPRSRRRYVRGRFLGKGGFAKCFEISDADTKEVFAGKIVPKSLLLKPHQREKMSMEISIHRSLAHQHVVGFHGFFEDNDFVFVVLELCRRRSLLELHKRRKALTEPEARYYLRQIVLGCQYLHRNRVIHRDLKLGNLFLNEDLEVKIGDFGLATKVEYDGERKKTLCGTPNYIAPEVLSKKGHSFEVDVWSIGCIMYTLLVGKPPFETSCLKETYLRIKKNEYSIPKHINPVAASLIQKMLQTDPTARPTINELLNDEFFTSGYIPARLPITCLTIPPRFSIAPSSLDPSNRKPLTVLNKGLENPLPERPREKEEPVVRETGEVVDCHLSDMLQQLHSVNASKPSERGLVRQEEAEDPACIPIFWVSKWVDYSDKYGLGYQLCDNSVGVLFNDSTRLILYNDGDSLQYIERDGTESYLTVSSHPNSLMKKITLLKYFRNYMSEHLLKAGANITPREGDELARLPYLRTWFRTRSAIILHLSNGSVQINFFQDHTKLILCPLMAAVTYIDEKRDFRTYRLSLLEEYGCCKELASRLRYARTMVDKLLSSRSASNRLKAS
PI5P4Ka inh: PI5P4K alpha (human) kinase inhibition; actives 1.2% (n = 330,000); P48426; max response, %; PI5P4Kalpha enzyme, ADP-Glo luminescence, 60 min; active compounds read low; AID 652105; active = max response of -50% or lower; inconclusive = between -30% and -50%; inactive = -30% or higher; also: value at the top dose of about 77 µM; % is scaled to controls: 0 for no effect and ±100 for the full control effect
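Single end-point luminescence (ADP-Glo) quantified ADP from PI5P4Kalpha turnover; ATP 5 microM final, 1 h at RT, 0.1% CHAPS and 0.28 mM EGTA in HEPES pH 7.4.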
JMJD2A Tudor inh: inhibitors of human JMJD2A Tudor domain; AlphaScreen JMJD2A-Tudor / H3K4me3 peptide binding; actives 4.4% (n = 390,000); O75164; AID 504339; Potency, µM (highest dose often 114 µM), without a hit: top-dose activity change, negative = inhibition, usual class: inhibitors; also: potency is read from the fitted curve at half-maximal effect; % is scaled to controls: 0 for no effect and ±100 for the full control effect; nearly all actives have a fitted effect of over 50% in size
* = called active by the depositor; ? = inconclusive; . = no result shown; [ ] = remark or other dose. Shown are actives, neighbours in structure and some others; about 7% of the full set was active somewhere. Unless noted, calls follow the shape of the dose curve; as a rule, active = well fitted curve in the direction sought with a large enough effect; inconclusive = small, poorly fitted or top-dose-only effect, or another doubt; inactive = no such curve, though single readings can be large; an effect the other way counts as inactive or inconclusive.

SMILES | BAZ2B block | KAT2A inh | HP1b chromo inh | PLK1 PBD inh | PI5P4Ka inh | JMJD2A Tudor inh
COc1ccc(-c2cccc3c2NC(=O)C3=O)cc1OC | . | 0.9% | 9.7% | 26.7µM* | -1.8 | ?
C#CCOCCOCCOCCNc1nc(N2CCN(C(=O)CCCCCCCCCCNC(=O)Cn3cc(C[C@@H](C)O)nn3)CC2)nc(N2CCN(C(=O)CCCCCCCCCCNC(=O)[C@@H]([C@H](C)CC)n3cc(CCCCCN)nn3)CC2)n1 | ? | -5.5% | ? | 1.2% | ? | 56.2µM*
C/C(=N\NC(=O)CCn1nnc2ccccc21)c1cccs1 | 3.1% | 0.3% | 26.0% | -1.2% | 0.8 | -5.5%
Cc1ccc2c(=O)cc(C(=O)Nc3ccc(S(=O)(=O)N4CCCCC4)cc3)oc2c1 | -5.6% | -7.9% | 16.0% | . | . | -17.4%
O=[N+]([O-])c1cc([N+](=O)[O-])c2cccnc2c1Oc1ccccc1O | 28.2µM* | -12.7% | 70.8µM* | 3.36µM* | ? | 22.4µM*
Cc1noc(C(C)C)c1C(=O)Nc1ccc(-c2nnc3n2CCCCC3)cc1 | -2.4% | -3.5% | 21.7% | -1.6% | -1.2 | -11.0%
CCOC(=O)c1cc(-c2ccccc2C)n(CC2CC(c3cccc([N+](=O)[O-])c3)=NO2)n1 (stereo unspecified) | -36.4% | -10.6% | -1.7% | -10.7% | 15.1 | ?
Cc1ccc(NS(=O)(=O)c2cc3c(cc2N2CCC2)NC(=O)CC3)cc1C | . | . | . | . | . | -14.9%
CCOC(=O)c1ccccc1NC(=O)CSc1ccc(-c2cccs2)nn1 | -13.8% | -6.1% | 40.4% | . | . | 0.0%
COc1cccc(N/N=C(\C#N)S(=O)(=O)C(C)(C)C)c1 | -26.5% | -5.2% | -13.2% | -7.6% | -4.6 | -23.6%
Cc1csc2nc(COc3ccc(NC(=O)COc4ccccc4F)cc3)cc(=O)n12 | -3.7% | 0.3% | 25.3% | . | . | -12.9%
O=S(=O)(c1ccc(Oc2ccc(F)c(Cl)c2)nc1)N1CCOCC1 | -3.7% | -21.3% | 24.1% | -0.6% | -5.5 | -5.7%
Cc1cnc(NC(=O)Nc2ccc(OCc3ccccc3)cc2)c(Br)c1 | -10.8% | 0.6% | 4.6% | 29.9µM* | -2.4 | ?
CCn1c(C)c(/C=N/Nc2nc3ccccc3s2)c2ccccc21 | 15.8µM* | -18.7% | ? | -4.6% | . | 31.6µM*
Cn1c(=O)c2[nH]c(CN3CCN(Cc4ccccc4)CC3)nc2n(C)c1=O | -5.4% | 2.6% | 9.4% | -1.3% | 8.6 | 8.91µM*
COc1ccc(NC(=O)C(C)N2C(=O)c3ccccc3C2=O)c(OC)c1 (stereo unspecified) | . | . | 31.8% | -6.0% | -1.3 | -12.1%
Cc1cc(/C=C2\C(=N)N3N=C(S(C)(=O)=O)SC3=NC2=O)c(C)n1Cc1ccccc1 | -36.7% | -5.0% | -18.9% | 26.7µM* | -22.4 | ?
C=CCn1c(SCC(=O)Nc2cc(C)on2)nc2sc3c(c2c1=O)CCCC3 | 8.3% | 0.8% | -8.4% | 26.7µM* | -6.0 | -6.9%[11.4 µM]
CN(C)C(=S)c1ccc(N(C)C)cc1 | ? | -5.5% | ? | 26.7µM* | -7.3 | -21.8%
Cc1cc(N)c2ccccc2[n+]1CCCCCCCCCC[n+]1c(C)cc(N)c2ccccc21 | . | -6.8% | . | . | . | .
COc1cc(OC)c(C(=O)Nc2ncn[nH]2)cc1OC | . | . | 32.0% | -7.9% | 2.1 | 50.1µM*
COc1ccc(CNC(=O)CN(C)Cc2ccc(C(C)(C)C)cc2)cc1 | 22.4µM* | -24.3% | ? | 2.6% | -6.3 | 2.82µM*
O=C(CSc1nnc(-c2ccncc2)n1-c1ccccc1)NCC1CCCO1 (stereo unspecified) | 13.6% | -5.1% | 34.3% | -4.9% | 1.0 | -15.0%
O=C(NCc1nnc(SCC(=O)N2CCCC2)o1)c1cccc(C(F)(F)F)c1 | -27.8% | -8.9% | 13.3% | -8.6% | 7.3 | -16.2%
COC(=O)C1=C(C(=O)OC)[C@@H]2N(C)c3ccc(OC)cc3[C@@]23C[C@@H](C(=O)OC)N(C(=O)C2CCC2)C3=N1 | 11.2µM* | -3.3% | ? | -7.5% | -0.2 | 25.1µM*
SMILES | BAZ2B block | KAT2A inh | HP1b chromo inh | PLK1 PBD inh | PI5P4Ka inh | JMJD2A Tudor inh
Cc1ccc(OCCSc2nc3ccccc3n2CC(=O)N2CCOCC2)cc1C | -16.7% | 1.0% | 51.4% | . | . | -9.3%
Cn1cccc1/C=N/NC(=O)c1ccncc1 | -22.2% | -1.3% | 3.6% | 0.0% | 9.6 | -13.5%
O=c1ccc2cc3c4c(c2o1)CCCN4CCC3 | 15.2% | ? | 73.2% | 16.8µM* | 2.1 | -8.3%
CC(=O)N1c2ccc(S(=O)(=O)N3CCC(C(=O)Nc4cccc(C(F)(F)F)c4)CC3)cc2CC1C (stereo unspecified) | -20.7% | -8.1% | -0.9% | 26.7µM* | 4.4 | -25.0%
Cc1ccc(OCCOCCN2CCCC2)c(Br)c1 | 56.2µM* | -6.0% | ? | -10.9% | -1.6 | 28.2µM*
CCC1CCCCN1C(=O)CSc1n[nH]c(-c2ccccc2)n1 (stereo unspecified) | 0.2% | 0.7% | 18.5%[57 µM] | . | . | 2.6%
CC1CC(C)CN(C(=O)CCC(=O)Nc2nnc(C(C)C)s2)C1 (stereo unspecified) | -2.0% | -9.0% | 34.5% | -10.5% | 0.1 | -11.0%
O=C(c1ncn(Cc2ccccc2)c1C(=O)N1CCN(c2ccccc2)CC1)N1CCN(c2ccccc2)CC1 | . | 0.8% | -5.4% | -5.3% | 4.4 | ?
COc1ccc(-c2cnc(C)o2)cc1S(=O)(=O)Nc1ccc(C)c(N(C)C)c1 | 50.1µM* | 19.2% | 23.2% | . | . | ?
COCCNS(=O)(=O)c1ccc2c(c1)Cc1cc(S(=O)(=O)NCCOC)ccc1-2 | -10.1% | -4.5% | -9.2% | 18.9µM* | -18.0 | ?
CC(C)(C)S(=O)(=O)/C(C#N)=N/Nc1ccc(S(C)(=O)=O)cc1 | -15.0% | -7.6% | 2.8% | 21.2µM* | 12.1 | -4.5%[11.4 µM]
Cc1cc(Br)ccc1OCCCCN1CCCCC1 | 50.1µM* | -5.0% | ? | -1.6% | 0.8 | 1.58µM*
CC1(C)Cc2c(sc3[nH]c(=S)[nH]c(=O)c23)CO1 | -3.9% | -5.0% | -15.5% | -22.8% | -22.6 | 89.1µM*
O=C(N/N=C/c1c[nH]c2ccccc12)c1cc(-c2ccc3ccccc3c2)n[nH]1 | -23.7% | 7.3% | -2.4% | 0.0% | -56.7* | -23.3%
Cc1cc([N+](=O)[O-])nn1CC(=O)Nc1cccc2nonc12 | ? | -1.8% | -4.9% | -6.9% | -73.4* | -35.0%
COc1ccc(C(=O)/C=C/c2cn(CC(O)CN3CCc4ccccc43)c3ccccc23)cc1 (stereo unspecified) | ? | -10.5% | -30.9% | . | . | 22.4µM*
Cc1noc(NS(=O)(=O)c2ccc(NC(=O)CSc3nc4ccccc4s3)cc2)c1C | -15.3% | ? | -31.0% | 16.8µM* | . | ?
Cc1ccc(S(=O)(=O)N2CCC(c3nc(-c4cccs4)nc4ccccc34)CC2)cc1 | . | . | 12.2% | . | . | -7.8%
CCCN1CNc2c(c(=O)[nH]c(=S)n2CCc2cc(C)cc(C)c2)C1 | . | . | 31.7% | . | . | -17.7%

High-throughput results from PubChem BioAssay.
